The values that follow come from PubChem BioAssay (NCI).

The structures appear in SMILES notation. About 83,000 compounds went through this panel and 20% of them were active in at least one assay; those are over-represented in the sample as a whole.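 Method: cells in 96-well plates; compound added at one concentration; 48 h incubation; percent growth measured; values under 10 scored active.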 Values without a mark were called inactive. Calls of active or inactive are those of the source.

This assay concerns HL-60(TB) leukemia. As to the kind of experiment: NCI-60 one-dose screen, 48 h (100 = growth as untreated, 0 = no growth, -100 = all killed). The following applies: 10 µM unless noted.
Regarding `COc1ccc2c(c1)c(-c1nc(-c3c[nH]c4ncccc34)cs1)cn2C`, the growth was 63.5%.

For `CCOC(C=O)OCC`, the growth was 104%.

As for `Cc1cc2c(c(C)c1Cl)C(=O)/C(=C/c1ccco1)O2`, the growth was 97.5%.

Take `CNC1=C([N+](=O)[O-])C(c2ccc(OC)cc2)C(C#N)=C(c2ccc[nH]2)O1` (stereo unspecified): the growth is 93.9%.

`COc1ccc(/C(C)=C(\c2ccc(Cl)cc2)c2ccc(OCCN3CCCCCC3)cc2)cc1F`: the growth is -15.4% (active).

In the case of `COc1ccc(-c2cc(-c3ccccc3)nc(SCCCCCC(=O)NO)n2)cc1`, the growth was -26.2% (active).

As for `Cc1nc2c3c(-c4ccccc4)c(-c4ccccc4)oc3ncn2n1`, the growth was 91.4%.

For the molecule `O=C1Nc2ccccc2/C1=N/N=C/c1c[nH]c2ccccc12`, the growth is 86.2%.

For `CC(=O)NNC(=S)N/C=C/c1c(C)ccc([N+](=O)[O-])c1[N+](=O)[O-]`, the growth is 99.9%.

Take `CC(CCCC(=O)O)c1ccoc1` (stereo unspecified): the growth was 97.6%.

With `COc1cc(C2CC(=O)Nc3c2c(C)nn3-c2nc3ccccc3[nH]2)cc(OC)c1O` (stereo unspecified), the growth is 43.7%.

For the molecule `COc1ccc(-c2cc(=O)c3c(OC)c4ccoc4c(/C=C/C=O)c3o2)cc1`, the growth was -3.36% (active).

Regarding `Cc1ccc(NC(=O)Nc2nc3ccccc3s2)cc1NC(=O)Nc1nc2ccccc2s1`, the growth is 106%.

Consider `N#Cc1ccccc1OCC(=O)Nc1nc2c(s1)COc1ccccc1-2`, for which the growth is 107%.

As to `O=C1/C(=C\c2cccn2Cc2ccccc2)c2ccccc2N1c1c(Cl)cccc1Cl`, the growth is 71%.

In the case of `CC(=O)OCC1CCC(COC(C)=O)CC1` (stereo unspecified), the growth was 85.5%.
